Bioassay records from PubChem.
Most compounds without a hit are left out; they make up all but 9% or so of the library.
HP1b chromo inh = HTS for Inhibitors of HP1-beta Chromodomain Interactions with Methylated Histone Tails. AlphaScreen HP1-beta / biotin-H3K9me3 peptide binding. Potency, µM (top dose mostly 114 µM), hits mostly inhibitors. 390,000 compounds, 0.56% hits. AID 540317, 2011; also: nearly all actives have a fitted effect of over 70% in size
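AlphaScreen: HP1-beta (50 nM) preformed 30 min with biotin-H3(1-18)K9me3 peptide (50 nM) in PBS pH 7.4, 0.01% Tween-20. Compound added for 30 min at RT, then streptavidin donor/nickel chelate acceptor beads (10 ug/mL) for 30 min.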
G9a block = qHTS Assay for Inhibitors of Histone Lysine Methyltransferase G9a; Histone-lysine N-methyltransferase EHMT2 (Homo sapiens), Q96KQ7; G9a H3K9 monomethylation, AlphaScreen, 2 h; Potency, µM (doses to about 102 µM), usual class: inhibitors; 350,000 compounds, 8.8% hits; also: nearly all actives have a fitted effect of over 75% in size
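AlphaScreen read-out: biotin-H3K9 peptide (500 nM) methylation by 20 nM enzyme with 20 uM SAM, 2 h at room temperature after 15 min compound preincubation; anti-monomethyl H3K9 antibody plus donor/acceptor beads, 10 min dark.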
JMJD2A Tudor inh = qHTS Assay for Inhibitors of JMJD2A-Tudor Domain; AlphaScreen JMJD2A-Tudor / H3K4me3 peptide binding; 390,000 compounds, 4.4% hits; AID 504339, 2011; Potency, µM (top dose mostly 114 µM), most hits filed as inhibitors; also: nearly all actives have a fitted effect of over 50% in size
Target sequence (O75164 whole entry, looked up, the tested form may be a part): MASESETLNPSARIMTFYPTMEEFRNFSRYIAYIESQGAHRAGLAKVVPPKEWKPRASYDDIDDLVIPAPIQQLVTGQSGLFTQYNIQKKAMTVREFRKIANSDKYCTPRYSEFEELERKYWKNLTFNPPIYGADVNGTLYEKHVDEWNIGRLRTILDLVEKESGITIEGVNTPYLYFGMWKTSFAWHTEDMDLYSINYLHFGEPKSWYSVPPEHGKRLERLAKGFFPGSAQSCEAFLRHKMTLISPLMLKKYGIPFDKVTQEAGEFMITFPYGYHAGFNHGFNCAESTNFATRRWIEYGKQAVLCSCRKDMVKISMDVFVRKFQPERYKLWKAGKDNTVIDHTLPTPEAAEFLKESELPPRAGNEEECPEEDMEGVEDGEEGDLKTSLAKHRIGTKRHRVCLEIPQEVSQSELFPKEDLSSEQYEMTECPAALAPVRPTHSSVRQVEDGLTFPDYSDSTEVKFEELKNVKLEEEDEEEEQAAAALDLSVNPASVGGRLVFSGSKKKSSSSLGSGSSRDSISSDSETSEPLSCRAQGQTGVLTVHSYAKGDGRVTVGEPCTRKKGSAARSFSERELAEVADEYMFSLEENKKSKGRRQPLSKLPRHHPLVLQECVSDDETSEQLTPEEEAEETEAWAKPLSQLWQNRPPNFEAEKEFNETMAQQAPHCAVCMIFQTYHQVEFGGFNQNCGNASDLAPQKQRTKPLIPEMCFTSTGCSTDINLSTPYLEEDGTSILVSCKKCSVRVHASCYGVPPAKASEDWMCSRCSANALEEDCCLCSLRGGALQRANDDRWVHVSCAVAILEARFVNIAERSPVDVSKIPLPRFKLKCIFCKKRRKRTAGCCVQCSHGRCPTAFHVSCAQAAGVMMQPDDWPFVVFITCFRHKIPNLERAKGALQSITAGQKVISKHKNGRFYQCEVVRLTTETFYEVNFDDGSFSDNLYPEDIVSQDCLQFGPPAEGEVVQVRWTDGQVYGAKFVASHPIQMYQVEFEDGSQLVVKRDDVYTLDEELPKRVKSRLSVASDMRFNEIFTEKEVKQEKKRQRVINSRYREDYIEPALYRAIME
PLK1 PBD inh = qHTS for Inhibitors of PLK1-PDB (polo-like kinase 1 - polo-box domain): Primary Screen; Plk1 PBD binding of FITC phosphopeptide, fluorescence polarization; Potency, µM, usual class: inhibitors; Serine/threonine-protein kinase PLK1 (Homo sapiens), P53350; 360,000 compounds, 2.8% hits; also: series mostly up to about 57 µM; nearly all actives have a fitted effect of over 65% in size
ALOX12 inh = Primary qHTS assay for inhibitors of human arachidonate 12S-lipoxygenase (ALOX12): Round 2; Polyunsaturated fatty acid lipoxygenase ALOX12 (Homo sapiens), P18054; purified 12hLO, xylenol orange hydroperoxide absorbance; Potency, µM (doses to about 108 µM), hits mostly inhibitors; 580,000 compounds, 1.1% hits; AID 1671190, 2021
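Purified human 12hLO at 150 nM in 25 mM Hepes, 0.01% Triton X-100, pH 7.0, preincubated 15 min at room temperature with compound. Reaction started with 40 uM arachidonic acid, 30 min at room temperature. Hydroperoxide measured by Fe-xylenol orange, 573/405 nm absorbance ratio.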
BAZ2B block = qHTS Assay for Inhibitors of BAZ2B; AlphaScreen BAZ2B-H3K14Ac peptide displacement; Potency, µM (doses to about 114 µM), most hits filed as inhibitors; 360,000 compounds, 4.4% hits; also: nearly all actives have a fitted effect of over 60% in size
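AlphaScreen luminescence quantifies BAZ2B engagement of H3K14Ac peptide; the protein and biotinylated peptide are both at 50 nM final, buffer PBS pH 7.4 with 0.01% Tween-20, all steps at room temperature.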
Hits are given with their value; n = inactive; u = inconclusive; x = no result shown; [ ] = another dose, or the depositor's remark. Calls follow the shape of the dose curve; as a rule, active = well fitted curve in the direction sought with a large enough effect; inconclusive = small, poorly fitted or top-dose-only effect, or another doubt; inactive = no such curve, though single readings can be large; an effect the other way counts as inactive or inconclusive.

SMILES | HP1b chromo inh | G9a block | JMJD2A Tudor inh | PLK1 PBD inh | ALOX12 inh | BAZ2B block
CCCn1c(C)cnc1CC1CCN(C(=O)NCc2ccc(OC)cc2)C1 (configuration not stated) | x | x | x | x | n | x
CC(C)N(C(=O)CSc1nnc(NC(=O)c2cccs2)s1)C(C)C | n | n | n | n | n | n
CC1CCC2(C1)N=C(Nc1nc3ccccc3o1)NC1=C2C(=O)CCC1 (configuration not stated) | x | x | 56.2µM | x | x | x
Cc1ccc(-n2nnc3c(=O)n(CC(N)=O)cnc32)cc1 | n | n | n | n | n | n
CCOc1cccc(OCCOc2ccc(C(=O)c3ccccc3)cc2)c1 | n | n | n | n | n | n
CC(/C=C1\SC(=S)N(C(C(=O)O)c2ccccc2)C1=O)=C\c1ccccc1 (configuration not stated) | n | x | u | 27µM | u | u
CC(C)N(Cc1nc2ccccc2c(=O)[nH]1)C(=O)c1ccc(NC(=O)CSc2nnnn2C)cc1 | n | n | n | n | n | n
O=[N+]([O-])C(=C1NCCN1)C(Cl)=C(Cl)Cl | n | 56.2µM | n | n | n | n
O=C(NC1CCC(O)CC1)c1cc(-c2ccco2)nc2ccccc12 (configuration not stated) | n | 40µM | u | u | u | 22µM
COc1ccc2c(c1)cc(CNc1ccc(OC)c(OC)c1)c(=O)n2CC(=O)Nc1ccc(F)cc1 | n | 2.8µM | n | x | n | u
COCc1cc(C2C(C(=O)c3ccco3)=C(O)C(=O)N2CCOCCO)ccc1O (configuration not stated) | n | u | 50µM | n | u | u
Cc1nc(C)c(-c2ccc(SCC(=O)Nc3cccc(F)c3)nn2)s1 | n | 22.4µM | u | u | n | n
COc1cccc(-n2nnnc2SCC(=O)Nc2ccccc2OC)c1 | n | n | n | n | n | n
COc1ccc(N2C(=O)CC(Sc3nnc(-c4ccccc4F)n3C)C2=O)cc1 (configuration not stated) | n | 11µM | n | 24µM | n | n
O=C(Sc1ccc(Cl)cc1)c1ccccn1 | n | x | u | u | 2.82µM | x
O=C1NCCN1C1CCN(Cc2cccc3ccccc23)CC1 | x | x | x | x | n[12.5 µM] | x
CC(C)CN(Cc1cc(=O)oc2cc(-c3ccccc3)c(O)cc12)CC(C)C | n | n | n[11.4 µM] | 29.9µM | n | n
COc1ccc(-c2csc(NC(=O)CSc3nnnn3C)n2)c(OC)c1 | n | n | n | n | n | n
COc1ccc(NC2c3ccccc3C(=O)N2c2ccccn2)cc1 (configuration not stated) | n | u | n | n | n | 56.2µM
Cc1ccc(Nc2ncccc2C(N)=O)cc1[N+](=O)[O-] | n | 35µM | n | u | n | n
O=C(NCc1nnc2n1C(C(=O)NC1CC1)CC2)c1ccc(Cl)cc1Cl (configuration not stated) | x | x | x | x | n[6.33 µM] | x
COc1cc(CN2CCC(C(=O)N3CCCC(C)C3)CC2)cc(Br)c1O (configuration not stated) | u | 7.94µM | u | n | u | 22.4µM
COc1nc2ccccc2c(=O)n1OCC(C)C | n | n[2.33 µM] | n | n | n | n
Cc1ccc(-n2c(C)n[nH]c2=S)cc1C | n | 5.01µM | 8.91µM | n | u | n
C/C(=N\NC(=O)c1ccccn1)C12CC3CC(CC(C3)C1)C2 | n | u | u | n | n | 50.1µM
SMILES | HP1b chromo inh | G9a block | JMJD2A Tudor inh | PLK1 PBD inh | ALOX12 inh | BAZ2B block
Cc1n[nH]c(C)c1S(=O)(=O)N1CCCC(C(=O)NC2CCCc3ccccc32)C1 (configuration not stated) | n | n | n | n | n | n
COC(=O)c1scc(-c2ccc(C)cc2)c1S(=O)(=O)N1CCN(c2ccc(OC)cc2)CC1 | u | 11µM | u | x | u | u
O=S(=O)(Nc1nnc(C2CC2)s1)c1ccccc1 | n | 50µM | n | u | n | n
O=S(=O)(Nc1cccc2cccnc12)c1cccs1 | n | x | 79µM | x | x | x
COc1ccc(CC2SC(=O)NC2=O)cc1C(=O)NCc1ccc(C(F)(F)F)cc1 (configuration not stated) | x | x | x | x | n | x
O=S(=O)(Nc1ccc(Br)cc1)c1cccc2nonc12 | n | 79µM | n | n | n | n
O=C(NCc1cccc(OC(F)(F)F)c1)c1cccc2c1C(=O)c1ccc(-c3ccc(F)cc3OCc3ccccc3)cc1S2(=O)=O | n | x | n | n | n | x
CCOc1ccc(N2C(=O)CC(N(Cc3ccco3)C(=O)CC)C2=O)cc1 (configuration not stated) | n | x | n | 26.7µM | n | n
CC1CCCC(NC(=O)COC(=O)COc2ccc(Cl)cc2)C1C (configuration not stated) | n | n | n | n | n | n
Cc1cccc(N2CCN(C(=O)CN3C(=O)NC(C)(C)C3=O)CC2)c1C | n | x | n | n | n | n
C=CCNC(=O)/C(=C\c1ccc2c(c1)OCO2)NC(=O)c1ccc(Br)cc1 | n | n | n | n | n | n
CNC(=S)N(CCc1c(C)[nH]c2ccc(F)cc12)Cc1ccco1 | n | 71µM | u | n | n | u
COc1ccccc1NC(=O)CSc1n[nH]c(-c2ccccn2)n1 | n | n | 3.5µM | n | n | 4.5µM
O=C(C1=C(O)C(=O)N(CCc2ccccc2)C1c1cccs1)c1ccco1 (configuration not stated) | n | 50µM | n | n | u | u
CC(C)NS(=O)(=O)c1ccc(OCC(=O)NCc2ccc3c(c2)OCO3)c(Cl)c1 | n | n[12.7 µM] | n | n | n | n
Cc1ccccc1NC(=O)Cn1c(O)c(N=NC(=O)c2ccccc2O)c2ccccc21 | n | u | n | n | n | 63µM
CCc1nnc(NC(=O)CN2CCN(C3CCCCC3)CC2)s1 | n | 10µM | 7.1µM | n | n | u
Cc1ccc(CNC(=O)CCC2CCCN(C(=O)c3ccc4c(c3)OCO4)C2)o1 (configuration not stated) | n | 50µM | n | n | n | n
COCCNS(=O)(=O)c1ccc2c(c1)Cc1cc(S(=O)(=O)NCCOC)ccc1-2 | n | n | u | 19µM | n | n
COc1ccc(NC(=O)c2ccc(CN3CCc4ccccc4C3)cc2)cc1OC | n | 71µM | n | n | n | n
O=C1NN(c2ccc(Cl)cc2)C(=O)/C1=C\c1ccc(-c2cccc(C(=O)O)c2)o1 | 45µM | 16µM | 35µM | 24µM | 40µM | 56µM
Cn1ccnc1C(O)c1ccccc1 (configuration not stated) | n | u | n | n | n | n
C(=Nc1ccc(Nc2ccccc2)cc1)c1ccc2ccccc2c1 | u | 1.6µM | u | n | x | 35µM
Cc1nn(C)c2nc(-c3ccccn3)nc(N3CCC(c4ccc(F)cc4)C3)c12 (configuration not stated) | x | x | x | x | n | x
CC(=O)N1CCc2cc(CNC(=O)Nc3ccccc3C(F)(F)F)ccc21 | n | n | n | x | n | n
